Assay results: ChEMBL document CHEMBL1961873, “Compounds: GSK PKIS; Assays: Nanosyn kinase panel” (2012)
“And” between values parts separate entries of the source, which are not always exact repeats. Equal values may be shown once.

How the values were obtained:
[1] = target: Serine/threonine-protein kinase 26 (Homo sapiens) (UniProt Q9P289); details: at 1 µM;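 further: mean inhibition of MST4 kinase activity, reported from the GSK PKIS inhibitor-set screening panel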
[2] = target: Serine/threonine-protein kinase PAK 1 (Homo sapiens) (UniProt Q13153); details: at 0.1 µM
[3] = target: Serine/threonine-protein kinase PAK 1 (Homo sapiens) (UniProt Q13153); details: at 1 µM
[4] = target: Serine/threonine-protein kinase PAK 2 (Homo sapiens) (UniProt Q13177); details: at 0.1 µM
[5] = target: Serine/threonine-protein kinase PAK 2 (Homo sapiens) (UniProt Q13177); details: at 1 µM
[6] = target: Serine/threonine-protein kinase PAK 3 (Homo sapiens) (UniProt O75914); details: at 0.1 µM
[7] = target: Serine/threonine-protein kinase PAK 3 (Homo sapiens) (UniProt O75914); details: at 1 µM
[8] = target: Serine/threonine-protein kinase PAK 5 (Homo sapiens) (UniProt Q9P286); details: at 0.1 µM
[9] = target: Serine/threonine-protein kinase PAK 5 (Homo sapiens) (UniProt Q9P286); details: at 1 µM
[10] = target: Serine/threonine-protein kinase PAK 6 (Homo sapiens) (UniProt Q9NQU5); details: at 0.1 µM
[11] = target: Serine/threonine-protein kinase PAK 6 (Homo sapiens) (UniProt Q9NQU5); details: at 1 µM
[12] = tested on: Tyrosine-protein kinase ABL1 (Homo sapiens), P00519 [E255K]; details: at 0.1 µM
[13] = tested on: Tyrosine-protein kinase ABL1 (Homo sapiens), P00519 [E255K]; details: at 1 µM
[14] = tested on: Tyrosine-protein kinase ABL1 (Homo sapiens), P00519 [H396P]; details: at 0.1 µM
[15] = tested on: Tyrosine-protein kinase ABL1 (Homo sapiens), P00519 [H396P]; details: at 1 µM
[16] = tested on: Tyrosine-protein kinase ABL1 (Homo sapiens), P00519 [M351T]; details: at 0.1 µM
[17] = tested on: Tyrosine-protein kinase ABL1 (Homo sapiens), P00519 [M351T]; details: at 1 µM
[18] = tested on: Tyrosine-protein kinase ABL1 (Homo sapiens), P00519 [Q252H]; details: at 0.1 µM
[19] = tested on: Tyrosine-protein kinase ABL1 (Homo sapiens), P00519 [Q252H]; details: at 1 µM
[20] = tested on: Tyrosine-protein kinase ABL1 (Homo sapiens), P00519 [T315I]; details: at 0.1 µM

Sequence of Serine/threonine-protein kinase PAK 5 (Homo sapiens) (Q9P286 whole entry, looked up): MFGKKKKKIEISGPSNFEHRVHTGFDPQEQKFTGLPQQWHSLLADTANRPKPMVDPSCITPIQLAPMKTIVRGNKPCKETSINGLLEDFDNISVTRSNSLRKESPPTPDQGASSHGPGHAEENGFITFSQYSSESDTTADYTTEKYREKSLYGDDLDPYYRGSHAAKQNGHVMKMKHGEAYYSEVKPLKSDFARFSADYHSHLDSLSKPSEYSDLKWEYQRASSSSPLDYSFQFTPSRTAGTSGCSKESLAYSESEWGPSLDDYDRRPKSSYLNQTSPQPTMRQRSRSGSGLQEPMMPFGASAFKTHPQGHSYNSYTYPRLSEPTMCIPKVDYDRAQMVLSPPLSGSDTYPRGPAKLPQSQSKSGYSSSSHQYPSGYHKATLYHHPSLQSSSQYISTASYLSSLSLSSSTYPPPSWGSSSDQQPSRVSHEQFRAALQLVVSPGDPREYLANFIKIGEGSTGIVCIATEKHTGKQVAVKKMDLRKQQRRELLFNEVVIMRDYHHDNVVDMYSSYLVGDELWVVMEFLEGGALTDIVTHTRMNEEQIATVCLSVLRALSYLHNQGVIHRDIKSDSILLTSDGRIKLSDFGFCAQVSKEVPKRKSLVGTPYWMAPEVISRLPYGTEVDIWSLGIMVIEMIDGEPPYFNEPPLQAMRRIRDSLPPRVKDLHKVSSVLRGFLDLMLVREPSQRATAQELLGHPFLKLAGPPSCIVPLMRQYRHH
Sequence of Serine/threonine-protein kinase PAK 6 (Homo sapiens) (Q9NQU5 whole entry, looked up): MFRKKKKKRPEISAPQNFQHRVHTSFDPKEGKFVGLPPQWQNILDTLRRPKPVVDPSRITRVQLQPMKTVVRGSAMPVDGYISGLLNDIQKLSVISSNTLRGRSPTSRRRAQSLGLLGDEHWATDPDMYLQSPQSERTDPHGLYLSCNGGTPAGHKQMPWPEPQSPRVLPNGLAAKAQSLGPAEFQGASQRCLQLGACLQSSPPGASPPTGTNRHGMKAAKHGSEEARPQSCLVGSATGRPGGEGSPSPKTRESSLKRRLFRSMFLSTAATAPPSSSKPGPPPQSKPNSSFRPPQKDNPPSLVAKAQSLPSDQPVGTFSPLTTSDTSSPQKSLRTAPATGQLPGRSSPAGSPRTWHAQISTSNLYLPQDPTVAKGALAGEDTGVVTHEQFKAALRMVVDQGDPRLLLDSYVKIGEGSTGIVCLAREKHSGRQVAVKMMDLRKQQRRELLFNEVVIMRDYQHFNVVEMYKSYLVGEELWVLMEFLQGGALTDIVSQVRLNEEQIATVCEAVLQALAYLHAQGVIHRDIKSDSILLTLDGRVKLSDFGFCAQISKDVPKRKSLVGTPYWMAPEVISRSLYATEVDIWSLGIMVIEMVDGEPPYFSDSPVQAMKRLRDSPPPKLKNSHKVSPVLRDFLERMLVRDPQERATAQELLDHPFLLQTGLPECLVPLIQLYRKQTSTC
Sequence of Serine/threonine-protein kinase 26 (Homo sapiens) (Q9P289 2-416 limits assumed): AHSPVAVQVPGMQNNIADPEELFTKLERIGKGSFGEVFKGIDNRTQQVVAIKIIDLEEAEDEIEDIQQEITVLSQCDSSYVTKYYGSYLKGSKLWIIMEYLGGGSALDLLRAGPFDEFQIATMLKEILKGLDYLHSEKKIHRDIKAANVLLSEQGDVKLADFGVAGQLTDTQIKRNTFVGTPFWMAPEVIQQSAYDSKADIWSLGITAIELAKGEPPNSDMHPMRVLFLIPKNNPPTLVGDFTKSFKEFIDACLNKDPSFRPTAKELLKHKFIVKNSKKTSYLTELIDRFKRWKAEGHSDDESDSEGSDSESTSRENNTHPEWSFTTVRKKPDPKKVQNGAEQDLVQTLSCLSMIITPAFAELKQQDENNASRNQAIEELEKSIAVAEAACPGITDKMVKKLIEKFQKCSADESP
Sequence of Serine/threonine-protein kinase PAK 3 (Homo sapiens) (O75914 whole entry, looked up): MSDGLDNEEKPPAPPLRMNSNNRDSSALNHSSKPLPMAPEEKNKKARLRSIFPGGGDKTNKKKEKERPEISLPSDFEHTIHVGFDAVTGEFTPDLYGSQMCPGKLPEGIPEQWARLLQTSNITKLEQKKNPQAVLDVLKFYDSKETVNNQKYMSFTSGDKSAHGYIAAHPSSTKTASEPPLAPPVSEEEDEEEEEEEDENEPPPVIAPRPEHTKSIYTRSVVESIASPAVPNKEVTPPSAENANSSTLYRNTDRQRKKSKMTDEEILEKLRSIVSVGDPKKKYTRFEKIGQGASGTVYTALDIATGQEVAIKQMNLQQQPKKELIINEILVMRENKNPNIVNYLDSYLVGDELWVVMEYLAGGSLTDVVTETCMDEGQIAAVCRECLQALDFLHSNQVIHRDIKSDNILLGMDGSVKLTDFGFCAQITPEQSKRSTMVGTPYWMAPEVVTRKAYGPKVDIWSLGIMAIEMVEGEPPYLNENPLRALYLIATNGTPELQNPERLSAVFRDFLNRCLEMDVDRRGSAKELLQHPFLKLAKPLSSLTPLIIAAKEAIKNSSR
Sequence of Serine/threonine-protein kinase PAK 1 (Homo sapiens) (Q13153 whole entry): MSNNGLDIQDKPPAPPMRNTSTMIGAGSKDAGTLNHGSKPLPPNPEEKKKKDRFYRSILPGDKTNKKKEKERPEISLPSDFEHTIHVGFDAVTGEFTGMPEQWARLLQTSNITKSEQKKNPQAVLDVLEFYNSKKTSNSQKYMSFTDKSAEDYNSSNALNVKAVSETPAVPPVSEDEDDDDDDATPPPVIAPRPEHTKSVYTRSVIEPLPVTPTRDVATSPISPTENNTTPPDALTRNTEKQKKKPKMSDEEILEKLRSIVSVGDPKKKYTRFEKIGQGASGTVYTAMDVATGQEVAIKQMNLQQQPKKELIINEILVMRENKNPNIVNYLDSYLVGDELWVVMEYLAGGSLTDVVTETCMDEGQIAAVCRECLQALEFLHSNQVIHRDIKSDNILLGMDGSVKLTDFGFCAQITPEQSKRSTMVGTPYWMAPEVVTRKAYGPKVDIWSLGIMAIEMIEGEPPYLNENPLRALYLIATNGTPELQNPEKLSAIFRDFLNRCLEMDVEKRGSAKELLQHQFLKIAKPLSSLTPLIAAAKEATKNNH
Sequence of Serine/threonine-protein kinase PAK 2 (Homo sapiens) (Q13177 whole entry): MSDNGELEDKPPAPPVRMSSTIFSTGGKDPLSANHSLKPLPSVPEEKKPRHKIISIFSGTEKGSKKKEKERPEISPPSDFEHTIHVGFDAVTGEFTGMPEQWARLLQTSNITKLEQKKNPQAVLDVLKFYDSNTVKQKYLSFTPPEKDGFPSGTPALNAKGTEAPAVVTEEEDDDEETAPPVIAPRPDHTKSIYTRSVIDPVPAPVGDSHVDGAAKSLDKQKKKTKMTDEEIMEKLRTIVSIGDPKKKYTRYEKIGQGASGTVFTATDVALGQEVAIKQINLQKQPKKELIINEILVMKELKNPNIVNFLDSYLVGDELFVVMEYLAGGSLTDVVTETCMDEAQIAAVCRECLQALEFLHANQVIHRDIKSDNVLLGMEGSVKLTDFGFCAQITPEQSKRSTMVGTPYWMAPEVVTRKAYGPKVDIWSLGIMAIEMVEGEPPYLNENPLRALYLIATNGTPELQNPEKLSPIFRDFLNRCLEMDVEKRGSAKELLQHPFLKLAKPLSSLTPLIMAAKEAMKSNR

| SMILES | inhibition [1] | inhibition [2] | inhibition [3] | inhibition [4] | inhibition [5] | inhibition [6] | inhibition [7] | inhibition [8] | inhibition [9] | inhibition [10] | inhibition [11] | inhibition [12] | inhibition [13] | inhibition [14] | inhibition [15] | inhibition [16] | inhibition [17] | inhibition [18] | inhibition [19] | inhibition [20] |
| --- | --- | --- | --- | --- | --- | --- | --- | --- | --- | --- | --- | --- | --- | --- | --- | --- | --- | --- | --- | --- |
| Nc1nonc1-c1nc2cnccc2n1C1CC1 | -0.64% and -0.44% | 6.95% and 4.45% | 7.1% and 6.44% | 3.23% and 1.09% | 2.18% and 0.82% | 4.18% and 2.78% | 5.29% and 3.12% | 0.47% and 4.24% | 1.66% and 0.23% | 7.48% and 3.54% | 7.32% and -5.94% | 2.67% and 0.93% | 3.5% and 4.4% | 2.21% and 2.04% | 0.55% and 1.2% | 0.52% and -0.88% | -0.96% and 2.63% | 4.06% and 0.83% | 3.65% and 2.84% | 2.85% and 1.97% |
| CCS(=O)(=O)c1ccc(OC)c(Nc2ncc(-c3cccc(C(C)=O)c3)o2)c1 | 1.58% | 8.45% | 1.48% | 2.47% | 1.36% | -0.54% | 3.98% | 7.26% | 8.72% | 7.53% | 7.27% | 15.3% | 61.6% | 19.3% | 67.3% | 20.5% | 68.5% | 30.4% | 78% | 2.67% |
| FC(F)(F)CNc1nccc(-c2cnn3ncccc23)n1 | -0.52% | 0.97% | 6.19% | 0.24% | -0.87% | 4.27% | 3.14% | 1.55% | 1.35% | -2.63% | -2.36% | 6.33% | 1.46% | 2.61% | 2.38% | 0.25% | 0.76% | 1.08% | 1.59% | 0.06% |
| CCOc1ccc2c(-c3ccnc(Nc4cc(OC)cc(C(F)(F)F)c4)n3)cnn2n1 | 1.8% | 2.05% | 0.59% | -0.62% | 0.03% | -0.15% | -0.09% | 0.09% | 8.65% | -8.96% | 3.48% | 0.14% | 4.02% | 0.25% | 6.23% | 2.11% | 7.2% | 1.15% | 6.33% | 0.17% |
| c1cnn2ncc(-c3ccnc(NCCCN4CCOCC4)n3)c2c1 | -2.39% | 6.37% | 4.03% | 1.39% | 0.34% | 3.11% | 3.78% | 2.65% | 1.01% | -0.41% | -5.92% | 1.77% | 1.98% | 3.45% | 3.75% | 1.48% | 0.71% | 3.41% | 2.1% | 2.37% |
| CCCNc1cccc(-n2ncc3c(N/N=C/c4ccncc4)ncnc32)c1 | -1.3% | -0.99% | -0.69% | 0.12% | -0.31% | 1.59% | 1.61% | 8.4% | 5.05% | 16.9% | 2.09% | 27.1% | 77.2% | 37.5% | 86% | 36.8% | 85.8% | 35.7% | 83.8% | 37.5% |
| COc1ccc(Nc2ncc(-c3ccccc3)o2)cc1OC | -5.3% | 0.24% | 1.35% | 0.18% | 0.91% | -0.05% | 0.75% | -8.21% | -5.61% | 8.32% | -2.99% | 4.59% | 32.7% | 10.7% | 53.6% | 10.2% | 56.2% | 7.95% | 44.7% | 1.08% |
| CN1CCN(Cc2ccc(-c3cc4ncnc(Nc5ccc(OCc6cccc(F)c6)c(Cl)c5)c4s3)o2)CC1 | -2.57% and -0.01% | 6.52% and 11.3% | 6.39% and 9.31% | 0.62% and 1.36% | 1.83% and 3.59% | 3.14% and 6.57% | 5.4% and 6.56% | 2.6% | 5.21% | -1.82% | -4.15% and 3.43% | 2.21% and 2.71% | 7.15% and 8.4% | 4.73% and 6.21% | 14.3% and 18% | 1.3% and 4.75% | 14.7% and 17.9% | 4.48% and 6.29% | 16.1% and 20.9% | 3.33% and 5.07% |
| COc1cc2c(cc1Nc1nc(Nc3cccc(F)c3C(N)=O)c3cc[nH]c3n1)N(C(=O)CN1CCN(C(C)C)CC1)CC2 | 2.14% | 5.25% | 8.11% | 1.01% | 1.35% | 2.21% | 5.46% | 2.45% | 3.7% | -9.4% | -0.05% | -0.8% | -0.74% | -1.59% | 0.65% | -1.33% | 2.97% | -0.13% | 3.8% | -0.82% |
| O=C(O[C@H]1CN[C@H](C#Cc2cc3ncnc(Nc4ccc(OCc5cccc(F)c5)c(Cl)c4)c3s2)C1)N1CCOCC1 | -0.1% | 8.7% | 7.32% | 1.91% | 2.46% | 6.61% | 6.74% | 6.46% | 0.44% | -7.35% | -5.21% | 0.66% | 4.53% | 3.67% | 5.92% | 2.25% | 4.53% | 3.47% | 2.92% | 4.04% |
| CN1CCC(C(=O)Nc2n[nH]c3nc(-c4ccc(O)cc4)c(Br)cc23)CC1 | 21.2% and 19.8% | 7.92% and -0.37% | 5.42% and 3.31% | 0.62% and -0.51% | 1.42% and -0.53% | 4.2% and 1.97% | 5.02% and 1.71% | -5.26% | -8.73% and 0.52% | -2.46% and -9.85% | -4.52% | 2.77% and -0.12% | 13.4% and 6.5% | 4.9% and 3.81% | 15.7% and 13.9% | 1.55% and 2.92% | 13.9% and 9.89% | 3.16% and 3.78% | 17.1% and 15.7% | 2.49% and 2.76% |
| COc1cc(N2CCN(C(C)C)CC2)ccc1Nc1nc(Nc2cccc(F)c2C(=O)O)c2cc[nH]c2n1 | 2.17% | 6.19% | 5.79% | 1.31% | 2.49% | 4.37% | 4.9% | 3.7% | 4.16% | 0.22% | -0.16% | 3.61% | 5.65% | 1.72% | 3.69% | 1.07% | 2.29% | 4.74% | 5.16% | 3.83% |
| CN(C)CCNC(=O)Nc1ccc(N(C)c2ccnc(Nc3ccc(CS(C)(=O)=O)cc3)n2)cc1 | -2.49% | 4.61% | 9.49% | 1.79% | 2.9% | 3.73% | 4.29% | 1.15% | 6.27% | -1.56% | -1.22% | 2.92% | 10.2% | 5.45% | 12.3% | 4.48% | 15.1% | 5.59% | 17.4% | 4.39% |
